Measured values taken from the supplement of paper PMC10849652.
About 8,800 targets were measured; listed, in parts, are those with a hit and a random draw of the rest. About 0.5% of all pairs of compound and target were hits. Unmarked numbers belong to inactive results.

What was measured:
Assay in all cases: log2 fold change, soluble protein after heating vs DMSO (PISA); higher = thermal stabilisation; K562 lysate, 10 uM; active = over 0.2 and 3.5 SD of the protein, either way, in both replicates (recomputed)
[1] = compound: O=C1NC(=O)C(c2cnc3ccccn23)=C1c1cn2c3c(cc(F)cc13)CN(C(=O)N1CCCCC1)CC2
How it was run: (§1)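 Log-two fold change in thermal stability relative to solvent controls is reported from duplicates. For each sample, crude K562 extract from dounce-homogenised pellets in PBS pH 7.4 with 1 mM MgCl2, at 1 mg/mL protein, was treated with 10 μM compound for 30 min. Aliquots heated for 3 min across 48°C-58°C were pooled, brought to 0.5% NP-40 at 4°C and cleared at 21,000xg for 90 min. The supernatant was quantified by TMTpro 16plex LC-MS/MS with channel sums equalised.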

[2] = compound: c1cn2cc(-c3ccc4cn[nH]c4c3)nc(Nc3ccc(N4CCOCC4)cc3)c2n1 [entospletinib]
How it was run: as §1

[3] = compound: O=C(O)c1ccc2c(c1)nc(Nc1cccc(Cl)c1)c1ccncc12 [silmitasertib]
How it was run: as §1

[4] = compound: O=C(CCCCCCC(=O)Nc1ccccc1)NO [vorinostat]
How it was run: as §1

[5] = compound: NCC(=O)Nc1ccc(-n2nc(C(F)(F)F)cc2-c2ccc3c(ccc4ccccc43)c2)cc1
How it was run: as §1

Sequence of UniProt Q9NZC3 (Q9NZC3 whole entry, looked up): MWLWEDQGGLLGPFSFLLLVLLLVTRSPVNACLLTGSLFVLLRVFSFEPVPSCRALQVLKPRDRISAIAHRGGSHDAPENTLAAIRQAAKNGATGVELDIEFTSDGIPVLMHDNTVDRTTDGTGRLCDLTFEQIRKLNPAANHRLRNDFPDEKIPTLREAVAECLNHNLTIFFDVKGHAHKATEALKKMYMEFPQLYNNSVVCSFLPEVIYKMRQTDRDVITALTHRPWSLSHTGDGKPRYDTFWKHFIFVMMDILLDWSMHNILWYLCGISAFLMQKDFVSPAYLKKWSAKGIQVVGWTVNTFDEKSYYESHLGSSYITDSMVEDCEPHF
Sequence of UniProt Q08426 (Q08426 whole entry, looked up): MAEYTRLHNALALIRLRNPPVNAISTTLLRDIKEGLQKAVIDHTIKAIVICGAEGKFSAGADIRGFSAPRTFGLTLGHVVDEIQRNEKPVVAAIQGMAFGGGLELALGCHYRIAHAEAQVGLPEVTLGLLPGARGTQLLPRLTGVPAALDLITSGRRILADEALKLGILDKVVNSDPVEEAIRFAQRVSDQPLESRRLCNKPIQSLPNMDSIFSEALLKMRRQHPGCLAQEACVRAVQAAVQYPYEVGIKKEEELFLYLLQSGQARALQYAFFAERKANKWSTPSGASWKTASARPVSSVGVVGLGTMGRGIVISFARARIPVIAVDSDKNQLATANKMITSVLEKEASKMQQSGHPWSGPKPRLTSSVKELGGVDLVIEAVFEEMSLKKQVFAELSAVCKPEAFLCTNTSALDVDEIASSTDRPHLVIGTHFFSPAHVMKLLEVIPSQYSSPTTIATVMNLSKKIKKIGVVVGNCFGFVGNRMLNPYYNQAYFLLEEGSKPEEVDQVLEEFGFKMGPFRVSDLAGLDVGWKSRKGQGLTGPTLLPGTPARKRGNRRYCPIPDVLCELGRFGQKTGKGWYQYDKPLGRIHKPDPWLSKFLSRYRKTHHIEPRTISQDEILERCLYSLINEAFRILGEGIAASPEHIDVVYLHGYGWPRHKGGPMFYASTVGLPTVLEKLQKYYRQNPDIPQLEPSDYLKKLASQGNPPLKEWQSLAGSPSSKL
Sequence of UniProt Q56P03 (Q56P03 whole entry, looked up): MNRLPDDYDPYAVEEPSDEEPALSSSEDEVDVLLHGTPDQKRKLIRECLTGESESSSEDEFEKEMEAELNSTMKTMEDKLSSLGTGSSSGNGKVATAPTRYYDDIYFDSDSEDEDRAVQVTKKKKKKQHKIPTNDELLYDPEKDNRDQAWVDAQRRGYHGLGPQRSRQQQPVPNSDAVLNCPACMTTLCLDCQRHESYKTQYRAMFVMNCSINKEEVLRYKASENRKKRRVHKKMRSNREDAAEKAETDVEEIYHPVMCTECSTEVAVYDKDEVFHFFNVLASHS
Sequence of UniProt P35916 (P35916 whole entry, looked up): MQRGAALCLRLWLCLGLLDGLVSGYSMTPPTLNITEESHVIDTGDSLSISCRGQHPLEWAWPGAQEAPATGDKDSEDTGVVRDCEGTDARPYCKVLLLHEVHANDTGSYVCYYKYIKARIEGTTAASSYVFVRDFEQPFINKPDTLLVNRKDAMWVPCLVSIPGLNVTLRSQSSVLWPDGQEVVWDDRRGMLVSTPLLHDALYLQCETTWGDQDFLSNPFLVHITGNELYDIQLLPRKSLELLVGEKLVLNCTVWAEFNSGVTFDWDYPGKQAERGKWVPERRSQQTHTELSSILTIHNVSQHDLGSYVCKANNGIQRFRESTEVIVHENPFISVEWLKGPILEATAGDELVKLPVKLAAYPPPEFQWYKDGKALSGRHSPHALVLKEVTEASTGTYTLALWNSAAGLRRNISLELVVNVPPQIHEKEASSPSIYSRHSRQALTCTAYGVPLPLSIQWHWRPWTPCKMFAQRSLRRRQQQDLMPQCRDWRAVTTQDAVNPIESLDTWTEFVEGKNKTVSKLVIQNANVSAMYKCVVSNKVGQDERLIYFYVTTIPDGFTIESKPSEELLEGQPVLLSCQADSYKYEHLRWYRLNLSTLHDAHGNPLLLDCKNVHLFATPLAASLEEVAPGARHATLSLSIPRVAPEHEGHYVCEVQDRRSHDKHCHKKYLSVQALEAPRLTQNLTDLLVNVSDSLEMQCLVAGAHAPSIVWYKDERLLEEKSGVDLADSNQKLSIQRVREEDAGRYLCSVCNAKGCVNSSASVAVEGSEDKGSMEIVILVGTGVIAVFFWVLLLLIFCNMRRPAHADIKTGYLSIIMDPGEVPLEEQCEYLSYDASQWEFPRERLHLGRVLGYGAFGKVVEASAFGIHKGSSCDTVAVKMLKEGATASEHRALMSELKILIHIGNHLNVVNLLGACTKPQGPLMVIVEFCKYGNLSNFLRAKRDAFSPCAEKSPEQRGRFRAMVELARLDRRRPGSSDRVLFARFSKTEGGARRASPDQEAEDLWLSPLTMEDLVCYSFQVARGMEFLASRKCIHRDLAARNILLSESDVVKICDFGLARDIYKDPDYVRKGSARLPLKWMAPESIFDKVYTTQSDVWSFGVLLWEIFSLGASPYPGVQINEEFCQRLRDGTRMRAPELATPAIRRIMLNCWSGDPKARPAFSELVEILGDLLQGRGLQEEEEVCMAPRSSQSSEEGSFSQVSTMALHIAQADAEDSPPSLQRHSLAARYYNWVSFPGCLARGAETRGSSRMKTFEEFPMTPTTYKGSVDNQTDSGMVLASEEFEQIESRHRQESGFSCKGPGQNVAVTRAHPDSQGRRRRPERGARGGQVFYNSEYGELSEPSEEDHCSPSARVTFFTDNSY
Sequence of UniProt Q9H790 (Q9H790 whole entry, looked up): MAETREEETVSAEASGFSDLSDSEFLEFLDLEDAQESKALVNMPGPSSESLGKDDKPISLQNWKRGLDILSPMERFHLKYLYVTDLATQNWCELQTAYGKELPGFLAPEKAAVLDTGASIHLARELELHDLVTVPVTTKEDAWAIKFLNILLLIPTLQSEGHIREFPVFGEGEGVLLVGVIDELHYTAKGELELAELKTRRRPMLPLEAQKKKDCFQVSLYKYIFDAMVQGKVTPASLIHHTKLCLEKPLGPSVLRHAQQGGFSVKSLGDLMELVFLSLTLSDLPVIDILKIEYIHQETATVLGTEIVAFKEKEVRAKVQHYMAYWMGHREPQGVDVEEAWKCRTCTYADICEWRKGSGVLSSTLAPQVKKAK
Sequence of UniProt Q13011 (Q13011 whole entry, looked up): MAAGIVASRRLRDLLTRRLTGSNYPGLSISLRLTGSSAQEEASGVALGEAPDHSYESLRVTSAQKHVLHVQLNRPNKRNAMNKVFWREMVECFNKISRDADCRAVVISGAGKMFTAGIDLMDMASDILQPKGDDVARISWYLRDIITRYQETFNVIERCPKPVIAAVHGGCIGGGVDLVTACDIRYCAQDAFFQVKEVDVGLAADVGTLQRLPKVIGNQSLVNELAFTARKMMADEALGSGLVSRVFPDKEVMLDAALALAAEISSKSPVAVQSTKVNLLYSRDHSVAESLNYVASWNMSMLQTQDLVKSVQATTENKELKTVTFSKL
Sequence of UniProt Q8TF64 (Q8TF64 whole entry, looked up): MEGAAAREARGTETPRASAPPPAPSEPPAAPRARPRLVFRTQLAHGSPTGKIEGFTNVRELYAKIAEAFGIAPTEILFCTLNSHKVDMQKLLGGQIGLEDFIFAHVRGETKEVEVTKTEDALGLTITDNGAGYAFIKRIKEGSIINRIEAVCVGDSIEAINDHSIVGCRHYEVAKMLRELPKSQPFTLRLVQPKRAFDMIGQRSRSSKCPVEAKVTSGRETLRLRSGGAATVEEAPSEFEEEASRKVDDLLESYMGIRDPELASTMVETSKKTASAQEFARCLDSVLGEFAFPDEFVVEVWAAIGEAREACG
Sequence of UniProt Q9Y6B2 (Q9Y6B2 whole entry, looked up): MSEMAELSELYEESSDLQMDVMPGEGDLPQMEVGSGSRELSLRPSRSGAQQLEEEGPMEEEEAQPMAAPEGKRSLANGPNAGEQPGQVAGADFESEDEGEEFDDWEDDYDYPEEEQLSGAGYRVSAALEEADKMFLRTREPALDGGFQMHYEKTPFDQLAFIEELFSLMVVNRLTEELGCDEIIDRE
Sequence of UniProt P34913 (P34913 whole entry, looked up): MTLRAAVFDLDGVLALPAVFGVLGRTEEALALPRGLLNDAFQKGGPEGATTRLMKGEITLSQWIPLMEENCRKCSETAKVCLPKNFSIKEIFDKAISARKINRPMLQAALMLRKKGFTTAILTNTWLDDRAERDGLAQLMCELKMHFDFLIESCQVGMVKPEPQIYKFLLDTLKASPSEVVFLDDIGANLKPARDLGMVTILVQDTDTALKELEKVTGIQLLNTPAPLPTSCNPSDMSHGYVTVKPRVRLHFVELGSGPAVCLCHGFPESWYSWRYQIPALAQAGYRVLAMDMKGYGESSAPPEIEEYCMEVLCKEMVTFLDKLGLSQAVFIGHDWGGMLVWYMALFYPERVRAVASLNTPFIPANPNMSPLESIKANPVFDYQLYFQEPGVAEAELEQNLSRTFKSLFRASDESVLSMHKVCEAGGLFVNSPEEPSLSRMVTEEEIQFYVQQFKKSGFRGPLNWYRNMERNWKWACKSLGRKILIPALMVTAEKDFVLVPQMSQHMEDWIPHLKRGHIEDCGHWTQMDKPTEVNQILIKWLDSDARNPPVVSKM
Sequence of UniProt P58012 (P58012 whole entry, looked up): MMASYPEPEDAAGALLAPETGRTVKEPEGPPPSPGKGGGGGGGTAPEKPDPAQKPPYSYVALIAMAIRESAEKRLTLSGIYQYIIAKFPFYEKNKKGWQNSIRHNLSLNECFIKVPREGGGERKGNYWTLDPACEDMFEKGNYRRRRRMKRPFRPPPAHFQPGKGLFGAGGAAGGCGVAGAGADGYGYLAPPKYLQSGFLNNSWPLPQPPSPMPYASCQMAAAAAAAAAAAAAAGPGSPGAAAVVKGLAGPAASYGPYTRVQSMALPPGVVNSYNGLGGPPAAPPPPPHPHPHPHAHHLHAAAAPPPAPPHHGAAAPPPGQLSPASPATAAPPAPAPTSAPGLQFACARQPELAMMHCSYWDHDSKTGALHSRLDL

| Target | log2 fold change [1] | log2 fold change [2] | log2 fold change [3] | log2 fold change [4] | log2 fold change [5] |
| --- | --- | --- | --- | --- | --- |
| GART (UniProt C9JZG2) | -0.069 | 0.037 |  |  |  |
| ESRRB isoform 1 (UniProt O95718) |  |  | 0.087 |  |  |
| FOXL2 (UniProt P58012) |  | -0.352 | -0.027 | -0.501 |  |
| DST isoform 3 (UniProt Q03001) |  | -0.004 | 0.087 | -0.041 |  |
| FLT4 (UniProt P35916) |  | 0.054 | 0.178 | -0.435 (active) | -0.097 |
| EAPP (UniProt Q56P03) | 0.024 | 0.024 | -0.086 | 0.029 | -0.083 |
| EWSR1 (UniProt H7BY36) | -0.047 | 0.016 |  |  | 0.136 |
| EPB41, A0A2R8Y783 |  | 0.393 |  |  | -0.071 |
| GIPC3 (UniProt Q8TF64) | -0.007 | -0.017 | 0.044 | -0.336 |  |
| GCA (UniProt P28676) |  |  | -0.104 | 1.36 (active) |  |
| EPS8L2 (UniProt Q9H6S3) | 0.026 | 0.33 (active) | -0.019 | 0.017 |  |
| GDE1 (UniProt Q9NZC3) | 0.04 | -0.162 | 0.006 | -0.007 |  |
| EID1 (UniProt Q9Y6B2) |  | -0.143 | 0.191 | -0.192 |  |
| ECH1 (UniProt Q13011) | -0.052 | 0.022 | -0.026 | 0.081 | 0.041 |
| EHHADH (UniProt Q08426) | -0.048 | -0.013 | -0.035 | 0.706 (active) |  |
| EPB41 isoform 4 (UniProt P11171) | -0.085 |  | 0.101 | 0.071 |  |
| EPHX2 (UniProt P34913) | -0.021 | -0.058 | 0.002 | 0.243 (active) | 0.002 |
| EIF2AK3 (UniProt Q9NZJ5) |  |  | 0.241 | -0.142 |  |
| DVL2 (UniProt O14641) | 0.078 | -0.015 | 0.049 | 0.33 (active) | -0.056 |
| EXO5 (UniProt Q9H790) | 0.054 |  | -0.06 | 0.043 |  |
| FTSJ1 isoform 2 (UniProt Q9UET6) |  | 0.047 |  |  | -0.109 |
| FTSJ3 (UniProt Q8IY81) | 0.012 | -0.043 | 0.017 | 0.068 | -0.034 |
